# Experimental data as given in PubChem BioAssay (Tox21).
# A number with no mark means an inactive call. Inconclusive results are not listed. Entries that show only a call come without a potency. Activity calls are given as the source filed them. Calls follow the shape of the dose curve; as a rule, active = well fitted curve in the direction sought with a large enough effect in the repeat runs; inconclusive = weak or mixed curves; inactive = no such curve, though single readings can be large; an effect the other way counts as inactive or inconclusive.
# What was measured:
# [1] = A CellTox Green Cytotoxicity Assay to monitor cytotoxicity in HEK293 cells - 40 hour (AID 1224871); also: nearly all actives have a fitted effect of over 45% in size; also: potency is read from the fitted curve at half-maximal effect
# How it was run: (§1)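 Dead-cell fluorescence measured kinetically: asymmetric cyanine dye, HEK293, 600 cells/well, 5 h settle, 23 nL cpd/DMSO, 37 C, reads 0–40 h every 8 h.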
# [2] = qHTS RealTime-Glo MT Cell Viability Assay in HEK293 cells - 16 hour (AID 1224872); also: nearly all actives have a fitted effect of over 50% in size; also: potency is read from the fitted curve at half-maximal effect
# How it was run: (§2)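 Quantitative high-throughput screen of the Tox21 10K library in HEK293: cells and RealTime-Glo reagents plated together, compound added at 5 h, luminescence monitored through 40 h at 37 C.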
# [3] = qHTS RealTime-Glo MT Cell Viability Assay in HepG2 cells - 8 hour (AID 1224873); also: nearly all actives have a fitted effect of over 55% in size; also: potency is read from the fitted curve at half-maximal effect
# How it was run: (§3)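 Real-time viability: cells seeded at 600 per well together with NanoLuc and cell-permeant prosubstrate, compounds added after 5 h incubation. Luminescence tracked at 0, 8, 16, 24, 32 and 40 h of exposure.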
# [4] = qHTS RealTime-Glo MT Cell Viability Assay in HEK293 cells - 40 hour (AID 1224874); conditions: RealTime-Glo luminescence; max response: active compounds read low; also: nearly all actives have a fitted effect of over 50% in size; also: potency is read from the fitted curve at half-maximal effect
# How it was run: (§4)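 600 HEK293 cells per well, dispensed already mixed with RealTime-Glo MT reagents. Compound dosing came 5 h later. The same wells were read for luminescence at 0, 8, 16, 24, 32 and 40 h of exposure at 37 C.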
# [5] = A CellTox Green Cytotoxicity Assay to monitor cytotoxicity in HEK293 cells - 24 hour (AID 1224875); also: nearly all actives have a fitted effect of over 45% in size; also: potency is read from the fitted curve at half-maximal effect
# How it was run: as §1
# [6] = A CellTox Green Cytotoxicity Assay to monitor cytotoxicity in HepG2 cells - 16 hour (AID 1224876); also: nearly all actives have a fitted effect of over 45% in size; also: potency is read from the fitted curve at half-maximal effect
# How it was run: (§5)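 First, HepG2 cells (600/well) mixed with reagent were plated; second, after 5 h at 37 C they received compounds via pintool; third, fluorescence was measured at 0 h through 40 h at 8 h intervals.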
# [7] = A CellTox Green Cytotoxicity Assay to monitor cytotoxicity in HepG2 cells - 24 hour (AID 1224878); also: nearly all actives have a fitted effect of over 45% in size
# How it was run: as §5
# [8] = A CellTox Green Cytotoxicity Assay to monitor cytotoxicity in HepG2 cells - 40 hour (AID 1224879); also: nearly all actives have a fitted effect of over 40% in size; also: potency is read from the fitted curve at half-maximal effect
# How it was run: as §5
# [9] = qHTS RealTime-Glo MT Cell Viability Assay in HEK293 cells - 0 hour (AID 1224880)
# How it was run: as §4
# [10] = A CellTox Green Cytotoxicity Assay to monitor cytotoxicity in HEK293 cells - 32 hour (AID 1224881); also: nearly all actives have a fitted effect of over 40% in size; also: potency is read from the fitted curve at half-maximal effect
# How it was run: as §1
# [11] = A CellTox Green Cytotoxicity Assay to monitor cytotoxicity in HepG2 cells - 0 hour (AID 1224882); also: nearly all actives have a fitted effect of over 35% in size
# How it was run: as §5
# [12] = A CellTox Green Cytotoxicity Assay to monitor cytotoxicity in HepG2 cells - 32 hour (AID 1224883); also: nearly all actives have a fitted effect of over 50% in size; also: potency is read from the fitted curve at half-maximal effect
# How it was run: as §5
# [13] = A CellTox Green Cytotoxicity Assay to monitor cytotoxicity in HEK293 cells - 8 hour (AID 1224884); also: nearly all actives have a fitted effect of over 35% in size; also: potency is read from the fitted curve at half-maximal effect
# How it was run: as §1
# [14] = qHTS RealTime-Glo MT Cell Viability Assay in HepG2 cells - 16 hour (AID 1224885); also: nearly all actives have a fitted effect of over 50% in size; also: potency is read from the fitted curve at half-maximal effect
# How it was run: (§6)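 Compound treatment began 5 h after plating HepG2 cells (600/well) with NanoLuc luciferase and prosubstrate. Plates stayed at 37 C for 40 h; luminescence was captured at six time points, 0 h through 40 h.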
# [15] = qHTS RealTime-Glo MT Cell Viability Assay in HEK293 cells - 8 hour (AID 1224887)
# How it was run: as §4
# [16] = A CellTox Green Cytotoxicity Assay to monitor cytotoxicity in HEK293 cells - 16 hour (AID 1224888); also: nearly all actives have a fitted effect of over 35% in size
# How it was run: as §1
# [17] = qHTS RealTime-Glo MT Cell Viability Assay in HepG2 cells - 0 hour (AID 1224889); also: nearly all actives have a fitted effect of over 50% in size
# How it was run: as §6
# [18] = qHTS RealTime-Glo MT Cell Viability Assay in HepG2 cells - 40 hour (AID 1224870); also: nearly all actives have a fitted effect of over 50% in size
# How it was run: as §3
# [19] = qHTS RealTime-Glo MT Cell Viability Assay in HepG2 cells - 32 hour (AID 1224877); also: nearly all actives have a fitted effect of over 55% in size; also: potency is read from the fitted curve at half-maximal effect
# How it was run: as §6
# [20] = qHTS RealTime-Glo MT Cell Viability Assay in HEK293 cells - 24 hour (AID 1224886); also: nearly all actives have a fitted effect of over 50% in size; also: potency is read from the fitted curve at half-maximal effect
# How it was run: as §2
structure (smiles),measurement,setting,value
C/C=C/C=C/C=O,Potency,[1],inactive
same,Potency,[2],inactive
same,Potency,[3],inactive
same,max response,[4],10.8%
same,Potency,[5],inactive
same,Potency,[6],inactive
same,Potency,[7],inactive
same,Potency,[8],inactive
same,Potency,[9],inactive
same,Potency,[10],inactive
same,Potency,[11],inactive
same,Potency,[12],inactive
same,Potency,[13],inactive
same,Potency,[14],inactive
same,Potency,[15],inactive
same,Potency,[16],inactive
same,Potency,[17],inactive
CCCC(C(=O)OCCN(CC)CC)(c1ccccc1)c1ccccc1,Potency,[18],inactive
same,Potency,[3],inactive
same,Potency,[4],21.3 µM (active)
same,Potency,[19],inactive
same,Potency,[9],inactive
same,Potency,[11],inactive
same,Potency,[20],21.3 µM (active)
same,Potency,[16],inactive
same,Potency,[17],inactive
CN1CCCN=C1COC(=O)C(O)(c1ccccc1)C1CCCCC1 (configuration not stated),Potency,[18],inactive
same,Potency,[3],inactive
same,Potency,[5],inactive
same,Potency,[6],inactive
same,Potency,[8],inactive
same,Potency,[9],inactive
same,Potency,[10],inactive
same,Potency,[11],inactive
same,Potency,[12],inactive
same,Potency,[13],inactive
same,Potency,[14],inactive
same,Potency,[15],inactive
same,Potency,[16],inactive
same,Potency,[17],inactive
CCCCCCCCCCCCCCN(CCO)CCO,Potency,[1],38.9 µM (active)
same,Potency,[2],49 µM (active)
same,Potency,[3],54.9 µM (active)
same,Potency,[4],19.5 µM (active)
same,Potency,[5],43.6 µM (active)
same,Potency,[6],49 µM (active)
same,Potency,[19],19.5 µM (active)
same,Potency,[8],13.8 µM (active)
same,Potency,[10],38.9 µM (active)
same,Potency,[11],inactive
same,Potency,[12],19.5 µM (active)
same,Potency,[13],54.9 µM (active)
same,Potency,[14],43.6 µM (active)
same,Potency,[20],21.9 µM (active)
same,Potency,[17],inactive
OCCOCC#CCOCCO,Potency,[18],inactive
same,Potency,[2],inactive
same,Potency,[3],inactive
same,Potency,[5],inactive
same,Potency,[6],inactive
same,Potency,[19],inactive
same,Potency,[8],inactive
same,Potency,[9],inactive
same,Potency,[10],inactive
same,Potency,[11],inactive
same,Potency,[12],inactive
same,Potency,[13],inactive
same,Potency,[14],inactive
same,Potency,[20],inactive
same,Potency,[15],inactive
same,Potency,[16],inactive
same,Potency,[17],inactive
CCn1cc(C(=O)O)c(=O)c2cc(F)c(N3CCNCC3)cc21,Potency,[1],inactive
same,Potency,[2],inactive
same,Potency,[3],inactive
same,max response,[4],11.4%
same,Potency,[5],inactive
same,Potency,[19],inactive
same,Potency,[7],inactive
same,Potency,[8],inactive
same,Potency,[9],inactive
same,Potency,[10],inactive
same,Potency,[11],inactive
same,Potency,[12],inactive
same,Potency,[13],inactive
same,Potency,[14],inactive
same,Potency,[20],inactive
same,Potency,[15],inactive
same,Potency,[17],inactive
O=c1c(O)c(-c2ccc(O)cc2)oc2cc(O)cc(O)c12,Potency,[18],inactive
same,Potency,[3],inactive
same,Potency,[5],inactive
same,Potency,[6],inactive
same,Potency,[19],inactive
same,Potency,[7],inactive
same,Potency,[8],inactive
same,Potency,[9],inactive
same,Potency,[10],inactive
same,Potency,[12],inactive
same,Potency,[13],inactive
same,Potency,[14],inactive
same,Potency,[16],inactive
same,Potency,[17],inactive
C[C@@]12CCC[C@H]1[C@@H]1CC[C@H]3C[C@@H](O)CC[C@]3(C)[C@H]1CC2,Potency,[1],inactive
same,Potency,[2],inactive
same,Potency,[3],inactive
same,max response,[4],5.8%
same,Potency,[5],inactive
same,Potency,[6],inactive
same,Potency,[19],inactive
same,Potency,[7],inactive
same,Potency,[8],inactive
same,Potency,[9],inactive
same,Potency,[10],inactive
same,Potency,[11],inactive
same,Potency,[12],inactive
same,Potency,[13],inactive
same,Potency,[20],inactive
same,Potency,[15],inactive
same,Potency,[16],inactive
same,Potency,[17],inactive
CC(=O)c1ccc([N+](=O)[O-])cc1,Potency,[1],inactive
same,Potency,[2],inactive
same,Potency,[3],inactive
same,max response,[4],11.2%
same,Potency,[5],inactive
same,Potency,[6],inactive
same,Potency,[19],inactive
same,Potency,[7],inactive
same,Potency,[8],inactive
same,Potency,[9],inactive
same,Potency,[10],inactive
same,Potency,[11],inactive
same,Potency,[12],inactive
same,Potency,[13],inactive
same,Potency,[14],inactive
same,Potency,[20],inactive
same,Potency,[15],inactive
same,Potency,[16],inactive
same,Potency,[17],inactive
c1ccc(C[n+]2cccc3ccccc32)cc1,Potency,[1],inactive
same,Potency,[2],inactive
same,Potency,[3],inactive
same,max response,[4],-28.8%
same,Potency,[5],inactive
same,Potency,[6],inactive
same,Potency,[19],inactive
same,Potency,[7],inactive
same,Potency,[8],inactive
same,Potency,[9],inactive
same,Potency,[10],inactive
same,Potency,[12],inactive
same,Potency,[13],inactive
same,Potency,[14],inactive
same,Potency,[15],inactive
same,Potency,[16],inactive
same,Potency,[17],inactive
C/C=C\C/C=C/CCCCCCCCOC(C)=O,Potency,[18],inactive
same,Potency,[2],inactive
same,Potency,[3],inactive
same,Potency,[5],inactive
same,Potency,[6],inactive
same,Potency,[8],inactive
same,Potency,[9],inactive
same,Potency,[10],inactive
same,Potency,[11],inactive
same,Potency,[12],inactive
same,Potency,[13],inactive
same,Potency,[14],inactive
same,Potency,[20],inactive
same,Potency,[16],inactive
O=C(/C=C/c1ccc(O)c(O)c1)O[C@@H]1C[C@@](OC(=O)/C=C/c2ccc(O)c(O)c2)(C(=O)O)C[C@@H](O)[C@@H]1O,Potency,[1],inactive
same,Potency,[2],inactive
same,Potency,[3],inactive
same,max response,[4],3.32%
same,Potency,[5],inactive
same,Potency,[6],inactive
same,Potency,[19],inactive
same,Potency,[7],inactive
same,Potency,[8],inactive
same,Potency,[9],inactive
same,Potency,[10],inactive
same,Potency,[11],inactive
same,Potency,[12],inactive
same,Potency,[13],inactive
same,Potency,[14],inactive
same,Potency,[20],inactive
same,Potency,[15],inactive
same,Potency,[16],inactive
same,Potency,[17],inactive
CC1(CN2CCC(n3c(=O)[nH]c4ccccc43)CC2)OCc2ccccc2-n2cccc21 (configuration not stated),Potency,[18],inactive
same,Potency,[2],10.7 µM (active)
same,Potency,[4],19 µM (active)
same,Potency,[5],inactive
same,Potency,[6],inactive
same,Potency,[7],inactive
same,Potency,[9],inactive
same,Potency,[11],inactive
same,Potency,[13],inactive
same,Potency,[20],19 µM (active)
same,Potency,[16],inactive
same,Potency,[17],inactive
